The structures appear in SMILES notation. About 3,200 (25%) of roughly 13,000 compounds showed an effect of 50% or more. Some of the results follow.

This assay deals with P. falciparum stage V gametocytes. Details: BacTiter-Glo ATP luminescence viability of purified stage V gametocytes in 384-well plates, per cent inhibition versus DMSO. To be noted: 48 h, 5 µM; inhibitor.
`Cc1ccc(Nc2nc(NN=Cc3ccc(-c4ccc([N+](=O)[O-])cc4)o3)nc(N3CCOCC3)n2)cc1Cl` [TCMDC-123853]: the “% Inhibition” value is reported as 16.13%.

Consider `CC1(CCCCN2CCC(Oc3ccc(F)cc3F)CC2)C(=O)Nc2ccccc21` (stereo not drawn) [TCMDC-140794], for which the “% Inhibition” value was -43.13%.

With `Cc1cccc2nc(-c3ccc(-c4ccc(CNCc5cccc(N)c5)cc4)s3)[nH]c12.O=C(O)C(F)(F)F` [TCMDC-132932], the “% Inhibition” value is on record as -65.22%.

Take `NCc1ccc(CNCc2ccc(-c3ccc(-c4nc5ccc(F)cc5[nH]4)cc3)cc2)cc1` [TCMDC-132810]: the “% Inhibition” value is reported as 33.23%.

Consider `Cc1ccc(N/C(N)=N/c2ncccc2OCc2c(F)cccc2Cl)cc1` [TCMDC-138944], for which the “% Inhibition” value amounted to 83.96%.

Regarding `O=C(NCCCCCN1CCC(c2c[nH]c3ccccc23)CC1)Nc1ccc(I)cc1` [TCMDC-139165], the “% Inhibition” value is -24.33%.

On to `CCCCCCCC1=NN2C(=N)C(=Cc3cc(Br)c(OCc4ccc(F)cc4)c(OCC)c3)C(=O)N=C2S1` [TCMDC-124035], for which the “% Inhibition” value is recorded as 8.522%.

As for `CC1CCCCC1N(C)C1CCN(CCCNC(=O)C=Cc2cccc(C(F)(F)F)c2)CC1` (stereo not drawn) [TCMDC-124443], the “% Inhibition” value is given as 53.92%.

For `CCOc1ccc(-c2nonc2NC(=O)c2ccc(OC)cc2)cc1OCC` [TCMDC-125208], the “% Inhibition” value is given as 49.87%.

Turning to `CCc1ccc(N2C(=O)C3C(Cc4ccc(OC(C)(C)C)cc4)NC4(C(=O)N(Cc5ccccc5)c5ccc(F)cc54)C3C2=O)cc1` (stereo not drawn) [TCMDC-139770], the “% Inhibition” value worked out at 11.03%.

For the compound `Oc1cc(Nc2ccnc3cc(-c4ccc(CN5CCCCC5)o4)ccc23)c(Cl)cc1F` [TCMDC-138485], the “% Inhibition” value is 11.9%.

`N#Cc1cccc(-c2nc(NCc3cccc(C(F)(F)F)c3)nn2-c2cccc(C(F)(F)F)c2)c1` [TCMDC-133548]: the “% Inhibition” value is given as -85.5%.

As to `c1ccc(Oc2ccc(Nc3ccnc(Nc4ccc5cn[nH]c5c4)n3)cc2)cc1` [TCMDC-138574], the “% Inhibition” value is given as -56.78%.

For `Cc1ccc2cc(NCCCCCCCCON3C(N)=NC(N)=NC34CCCCC4)ccc2n1` [TCMDC-140362], the “% Inhibition” value is recorded as 9.593%.

Turning to `CCNc1cc(C)nc(Nc2ccc(C)cc2)n1` [TCMDC-134007], the “% Inhibition” value is 5.581%.

With `CNC(=O)c1cc(S(=O)(=O)Nc2ccc(OC)cc2)cs1` [TCMDC-124815], the “% Inhibition” value is 61.29%.

`CC(=O)Nc1ccc(S(=O)(=O)Nc2ccc(Nc3nc(C)cc(N4CCCCC4)n3)cc2)cc1` [TCMDC-124950]: the “% Inhibition” value is recorded as -6.943%.

Regarding `COCC(=O)N(Cc1ccccc1-c1ccc(CNCCc2ccccc2)cc1)C1CCN(Cc2ccccc2)CC1` [TCMDC-140534], the “% Inhibition” value came to 105.6%.

As to `O=C(Nc1ccccc1)Nc1ccc(-c2cccc(-c3nc4ccc(C(F)(F)F)cc4[nH]3)c2)cc1` [TCMDC-133153], the “% Inhibition” value worked out at -37.9%.

`O=C(NCCCc1ccccc1)c1csc(C2CCCN(C(=O)c3ccc(O)c(-c4cccc5ccccc45)c3)C2)n1` (stereo not drawn) [TCMDC-140154]: the “% Inhibition” value is listed as -33.08%.

Regarding `NC(=O)c1ccccc1OCC(=O)Nc1cccc(-c2ccc(-c3nc4ccccc4[nH]3)cc2)c1` [TCMDC-132128], the “% Inhibition” value is on record as 7.419%.

For `O=C(Nc1cccnc1)c1cn(-c2ccccc2)nc1-c1cccs1` [TCMDC-124055], the “% Inhibition” value is reported as -11.35%.

As for `COc1ccc2nccc([C@@H](O)CN3CCC(NCc4ccc5nnsc5c4)CC3)c2c1` [TCMDC-140923], the “% Inhibition” value is listed as 19.95%.

`CO/C(=C\C=C\c1cc2cc(Cl)c(Cl)cc2[nH]1)C(=O)NC1CC2CCCC(C1)N2C` (stereo not drawn) [TCMDC-139067]: the “% Inhibition” value is 19.33%.

Take `Cn1c(N)c(N=O)c(=O)[nH]c1=O` [TCMDC-123469]: the “% Inhibition” value worked out at -4.943%.

On to `COc1ccc(NC(=O)c2ccc(-c3cccc(OCc4ccccc4)c3)cc2)cc1N1CCN(C)CC1` [TCMDC-138991], for which the “% Inhibition” value was -59.54%.

Regarding `O=c1cc(NCCCN(Cc2cc3c(Cl)cc(Cl)cc3[nH]2)Cc2cc3c(Cl)cc(Cl)cc3[nH]2)[nH]c2ccccc12` [TCMDC-139849], the “% Inhibition” value amounted to 1.838%.

With `Cc1cc(NCCC(=O)NCCc2ccccc2)nc(NCCc2ccc(F)cc2)n1` [TCMDC-134782], the “% Inhibition” value is recorded as 63.79%.

Regarding `Cc1cc2nc(-c3ccc(C(=O)NCc4ccc(C(C)(C)C)cc4)cc3)[nH]c2cc1C` [TCMDC-140433], the “% Inhibition” value is listed as -24.96%.

For `O=C(/C=C/c1ccc(Cl)c(Cl)c1)NCCCCCN1CCC(n2c(=O)[nH]c3ccccc32)CC1` [TCMDC-139330], the “% Inhibition” value was -42.06%.

With `Cc1ccccc1C1CCN(C2CCC(NC(=O)c3ccc(-c4cccc(C(F)(F)F)c4)o3)CC2)CC1` (stereo not drawn) [TCMDC-134108], the “% Inhibition” value is 57.44%.

`CN(C)c1ccc(-c2ccc(C(=O)NC3CCN(Cc4ccccc4)CC3)s2)cc1` [TCMDC-134367]: the “% Inhibition” value was 44.5%.

For `Cc1cccc2[nH]c(-c3ccc(-c4ccc(CN5CCN(CCN6CCOCC6)CC5)cc4)cc3)nc12` [TCMDC-133931], the “% Inhibition” value is reported as 6.93%.

Take `O=C(c1ccc(Cl)cc1)N1CCOC(CCN2CCC(c3ccccc3)CC2)(c2ccc(Cl)c(Cl)c2)C1` (stereo not drawn) [TCMDC-135351]: the “% Inhibition” value came to -32.03%.

Take `c1cncc(Oc2ccc(Nc3ccnc4cc(-c5cccc(CN6CCOCC6)c5)ccc34)cc2)c1` [TCMDC-138490]: the “% Inhibition” value is recorded as -4.813%.

Consider `Cc1c(-c2cccc(NC(=O)C(C)(C)Oc3ccc(Cl)cc3)c2)nc2ncccn12` [TCMDC-124460], for which the “% Inhibition” value is on record as 51.92%.

On to `O=[N+]([O-])c1ccc2nc(Nc3ccc(Cl)c(Cl)c3)c(Nc3ccc(Cl)c(Cl)c3)nc2c1` [TCMDC-125794], for which the “% Inhibition” value turned out to be 113.6%.

Regarding `Cc1cccc2nc(-c3ccc(-c4cccc(NC(=O)c5cncn5C)c4)s3)[nH]c12` [TCMDC-137068], the “% Inhibition” value came out at 78.66%.

As to `CN1CC=C(c2c[nH]c3ccc(OC(=O)c4ccccc4)cc23)C1` [TCMDC-139100], the “% Inhibition” value came out at -51.1%.

As for `c1ccc(CN2CCN(CCCCNc3c4ccccc4nc4ccccc34)CC2)cc1` [TCMDC-138009], the “% Inhibition” value is 101.2%.

As for `CCCCOC(=O)c1ccc(NC(=O)Nc2ccc(Cn3ncc(N4CCCNCC4)c(Cl)c3=O)cc2)cc1` [TCMDC-133323], the “% Inhibition” value is -2.086%.

Take `CN1CC=C(c2csc3ccc(NC(=O)Nc4ccc(-c5ccncc5)c(Cl)c4)cc23)CC1` [TCMDC-139226]: the “% Inhibition” value is listed as -3.853%.

Take `Cn1cnc2c(Nc3ccncc3)nc(-c3ccc4ccccc4c3)nc21` [TCMDC-141131]: the “% Inhibition” value came to -3.392%.

Take `O=C(Cn1c(CCc2cccc(F)c2F)nc(=O)c2ccccc21)N(CCN1CCCCC1)Cc1ccc(-c2ccc(C(F)(F)F)cc2)cc1` [TCMDC-141088]: the “% Inhibition” value worked out at 27.65%.

For `C=CCc1cc(SC)ccc1Oc1ccc(N)cc1` [TCMDC-137690], the “% Inhibition” value was -96.62%.

As for `CC1CCN(C(=O)CSc2nc(-c3ccc(C(C)C)cc3)no2)CC1` [TCMDC-124746], the “% Inhibition” value is 17.92%.

With `N#Cc1cc(C(=O)c2cc(Br)ccc2O)cn(C2CCCCC2)c1=O` [TCMDC-123629], the “% Inhibition” value is listed as -45.84%.

With `OCCn1c(CNCCCNc2nc3ccccc3[nH]2)cc2c(Cl)cc(Cl)cc21` [TCMDC-140142], the “% Inhibition” value came out at 2.661%.

Take `COc1ccc(Nc2nccc(-c3ccc4c(-c5ccsc5)cnc(N)c4c3)n2)cc1` [TCMDC-135552]: the “% Inhibition” value was 9.815%.

For `O=S(=O)(NC1CCC(CN2CCC(c3c[nH]c4ccccc34)CC2)CC1)c1ccc(Cl)c(Cl)c1` (stereo not drawn) [TCMDC-140164], the “% Inhibition” value is listed as 18.4%.

Regarding `CCOc1c(Br)cc(Cl)cc1CNCCCNc1nc2ccccc2[nH]1` [TCMDC-140106], the “% Inhibition” value was 5.667%.

Take `CCN(C(=O)c1ccc(NC(=O)c2cccs2)cc1)c1nc2c(C)cccc2s1` [TCMDC-125338]: the “% Inhibition” value is 37.84%.

For the compound `COc1ccccc1C1CCN(C2CCC(NC(=O)c3ccc4nc(-c5ccc(C)cc5)[nH]c4c3)CC2)CC1` (stereo not drawn) [TCMDC-133556], the “% Inhibition” value worked out at 115.6%.

Take `COc1ccccc1Cc1c(C)nc2nc(N)nc(N)c2c1C` [TCMDC-137247]: the “% Inhibition” value was 65.53%.

Regarding `O=C(NCc1ccc(F)cc1)Nc1cccc(-c2ccc(-c3nc4ccc(F)cc4[nH]3)cc2)c1` [TCMDC-133301], the “% Inhibition” value was -42.08%.

In the case of `C[C@H](Cc1ccc(OCCCCCCOc2ccc(C[C@@H](C)N[C@H](C)c3ccccc3)cc2)cc1)NC[C@H](O)c1cccc(Cl)c1` [TCMDC-131564], the “% Inhibition” value is 103.4%.

For `Cc1cccc2[nH]c(-c3ccc(-c4ccc(NC(=O)Nc5ccsc5)cc4)cc3)nc12` [TCMDC-133215], the “% Inhibition” value amounted to -35.23%.

For `O=C(Nc1ccc(-c2nc3ccccc3[nH]2)cc1)c1ccc(S(=O)(=O)N2CCCCCC2)cc1` [TCMDC-125712], the “% Inhibition” value is -20.46%.

In the case of `CCOC(=O)c1cn(CC)c2cc(N3CCCCCC3)c(F)cc2c1=O` [TCMDC-124160], the “% Inhibition” value is recorded as 58.45%.

Turning to `Cc1nc(Nc2ccc(F)cc2)nc(N2CCc3ccccc3[C@@H]2C)c1C` [TCMDC-141073], the “% Inhibition” value is -42.65%.

In the case of `CC(C)NCc1cccc(-c2ccc(-c3nc4ccc(C(F)(F)F)cc4[nH]3)cc2)c1` [TCMDC-132742], the “% Inhibition” value is -56.16%.

As for `CC(c1cccc(Nc2nccc(-c3c(-c4cccc(NC(=O)c5c(F)cccc5F)c4)nn4ncccc34)n2)c1)S(C)(=O)=O` (stereo not drawn) [TCMDC-135696], the “% Inhibition” value was -68.26%.

Turning to `CS(=O)(=O)c1ccc(CNCc2ccc(-c3ccc(-c4nc5ccc(F)cc5[nH]4)s3)cc2)cc1` [TCMDC-132900], the “% Inhibition” value was 4.618%.
